The panel holds about 79,000 compounds, 15% with a hit somewhere; the sample as a whole holds those more often. Rule as the data show it: active = growth inhibition above about 70%; inactive = the rest.
Assays:
[1] = NCI Yeast Anticancer Drug Screen. Data for the rad50 strain (AID 155);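 also: 0% = growth of vehicle-only cultures of the same strain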; conditions: S. cerevisiae rad50 strain growth inhibition; at 50.0 µM; active compounds read high
Procedure, shortened: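 A DNA repair-deficient yeast mutant serves as the test organism; compound-induced growth inhibition is calculated against vehicle-treated cells.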

[2] = NCI Yeast Anticancer Drug Screen. Data for the mec2-1 strain (AID 157); conditions: S. cerevisiae mec2-1 strain, at 50.0 µM, active compounds read high
Procedure, shortened: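 Mutant yeast (mec2-1) grown with compound; growth inhibition relative to vehicle control reported.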

[3] = NCI Yeast Anticancer Drug Screen. Data for the sgs1 mgt1 strain (AID 161);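 also: 0% = growth of cultures given vehicle only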; conditions: S. cerevisiae sgs1 mgt1 strain, at 50.0 µM, active compounds read high
Procedure, shortened: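 Compounds are added to genetically altered yeast, and growth is compared with cultures given vehicle alone to give percent inhibition.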

[4] = NCI Yeast Anticancer Drug Screen. Data for the cln2 rad14 strain (AID 165);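 also: 0% = growth equal to vehicle treated cultures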; conditions: S. cerevisiae cln2 rad14 strain, at 50.0 µM, active compounds read high
Procedure, shortened: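 Readout is yeast growth inhibition versus vehicle-treated controls, using a strain with cln2 and rad14 alterations exposed to compound.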

[5] = NCI Yeast Anticancer Drug Screen. Data for the bub3 strain (AID 167); conditions: S. cerevisiae bub3 mutant strain, at 50.0 µM, active compounds read high
Procedure, shortened: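 Inhibition values come from growth of compound-treated mutant yeast normalised to vehicle-treated controls.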

[6] = NCI Yeast Anticancer Drug Screen. Data for the mlh1 rad18 strain (AID 175); conditions: S. cerevisiae mlh1 rad18 strain growth inhibition; at 50.0 µM; active compounds read high
Procedure, shortened: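 Genetically defined yeast (DNA repair-deficient) exposed to compounds; growth inhibition determined relative to vehicle.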

Measured: growth inhibition

S=c1o[nH]c(-c2ccccc2)c1C=Nc1ccccc1
inactive: [1] -5.45% | [2] 17.5% | [3] 13.9% | [4] 26.6% | [5] 5.35% | [6] 6.15%

C1CSCCSCCSCCSC1
inactive: [1] -8.05% | [2] -24.4% | [3] -13.7% | [4] -18.3% | [5] 31.9% | [6] -25.4%

CC1CN1C(=O)Nc1cccc2c(NC(=O)N3CC3C)cccc12 (stereo not given)
inactive: [1] -21.9% | [2] -12.4% | [3] -8.85% | [4] -15.8% | [5] 22.4% | [6] -2.45%

CCCCCCC1OCCO1
inactive: [1] 29.8% | [2] 2.8% | [3] 16.5% | [4] -12.8% | [5] -4.8% | [6] 15.1%

OC(c1ccncc1)(c1ccc(Cl)cc1)c1cccs1 (stereo not given)
inactive: [1] 6.35% | [2] 11.2% | [3] 6.95% | [4] -5.2% | [5] 21.4% | [6] 7.7%

O=C(NCC1(c2ccc3c(c2)OCO3)OCCO1)c1ccccc1[N+](=O)[O-]
inactive: [1] 20% | [2] -4.1% | [3] -2.1% | [4] -42.6% | [5] -5.75% | [6] 2.6%

Cn1c(=O)c2c(nc3sc4nc5ccccc5nc4n32)n(C)c1=O
inactive: [1] -9.7% | [2] -15.9% | [3] -5.45% | [4] -25.4% | [5] -30.4% | [6] 13.1%

O=C1CCCNn2c(nc3ncccc3c2=O)N1
inactive: [1] 17.3% | [2] 37% | [3] 9% | [4] -20.6% | [5] 10.1% | [6] -41.1%

Cc1cc2c(cc1[N+](=O)[O-])OCCO2
inactive: [1] 11.3% | [2] 3.9% | [3] 4.55% | [4] -15.5% | [5] -3.25% | [6] 8.55%

O=CC12c3ccccc3C(c3ccccc31)C1C(=O)NC(=O)C12 (stereo not given)
inactive: [1] 1.65% | [2] -1.05% | [3] 7.6% | [4] 31.1% | [5] -18.3% | [6] 6.65%

CCNC(=O)C(C(=O)OC)c1ccccc1 (stereo not given)
inactive: [1] 3.7% | [2] -1.5% | [3] 5.3% | [4] -3.45% | [5] 30.8% | [6] 1.2%

CSc1cc(C)c(O)c(CO)c1
inactive: [1] 6.7% | [2] 2.9% | [3] 18.2% | [4] -2.35% | [5] 12.7% | [6] 3%

Oc1cc(CN2CCOCCOCCOCCOCC2)c(O)cc1CN1CCOCCOCCOCCOCC1
inactive: [1] 7.85% | [2] -11.8% | [3] 8.9% | [4] -49.1% | [5] -8.3% | [6] -14.1%

Cc1cc(=O)c2cccc(-c3ccccc3)c2[nH]1
inactive: [1] 19.5% | [2] 1.25% | [3] 1.15% | [4] -30.9% | [5] -12.9% | [6] 22.2%

CC(C)NCCO
inactive: [1] 23.1% | [2] -3% | [3] -1.85% | [4] 21.2% | [5] 0.3% | [6] 12.3%

CC(=O)Nc1cc2c(cc1Br)Cc1cc(Br)ccc1-2
inactive: [1] -4.15% | [2] -4.1% | [3] -8.2% | [4] -4.5% | [5] 1.1% | [6] -14.2%

CNC(=O)OCc1nc(SSC(C)(C)C)n(C)c1COC(=O)NC
inactive: [1] 2.65% | [2] -1.5% | [3] 20.3% | [4] 1.9% | [5] 16.2% | [6] -9.4%

CC(C)[Si](OC1=C(c2ccccc2)C(NC(=O)/C=C/c2ccc([N+](=O)[O-])cc2)CCC1)(C(C)C)C(C)C (stereo not given)
inactive: [1] 19.2% | [2] 4.15% | [3] -0.2% | [4] -6.7% | [5] -5.35% | [6] 29.9%

CC1OC(OC2C(OC(=O)[C@@H]3CC(C)(C)C[C@H]4C5=CC[C@@H]6[C@@]7(C)C[C@H](O)[C@H](OC8OC(CO)C(O)C(O)C8O)[C@@](C)(CO)[C@@H]7[C@H](O)C[C@@]6(C)[C@]5(C)CC[C@@]34C)OCC(O)C2O)C(O)C(O)C1O (stereo not given in full)
inactive: [1] -22.4% | [2] -20.7% | [3] -18.1% | [4] -14.2% | [5] -1.8% | [6] -64.4%

CN(C)c1ccc(N=Nc2ccc(C(C)(C)C)cc2)cc1
inactive: [1] -11.3% | [2] 3.3% | [3] 5.55% | [4] -3.1% | [5] -10.6% | [6] -20.3%

— PubChem BioAssay (NCI)
